# ± gives the standard deviation of the averaged measurements.
# Tests used:
# DLD1 [1] = experiment: cell viability (CellTiter-Glo) relative to plate median (fraction of plate median); higher = more viable cells; details: 10 µM, treatment time 24 h
# Method in brief: (§1)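 Colorectal cancer cells expressing a stably transduced lentiviral TCF/Wnt firefly luciferase reporter were treated in 384-well plates with kinase inhibitor library compounds at a final 10 µM for 24 h. Firefly luciferase or CellTiterGlo luminescence was then read on parallel plates. Well signals were normalised to the plate median (webcellHTS2, additive, no log transformation) and averaged over two independent replicates.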
# HCT116 [2] = experiment: as above; details: 10 µM; treatment time 24 h; reporter: TCF4/Wnt
# Method in brief: as §1
# SW480 [3] = experiment: as above; details: 10 µM; treatment time 24 h; reporter: 7TFP
# Method in brief: as §1
# DLD1 [4] = experiment: TCF/Wnt firefly luciferase reporter signal relative to plate median (fraction of plate median); higher = higher Wnt reporter signal; details: 10 µM, treatment time 24 h
# Method in brief: as §1
# HCT116 [5] = experiment: as above; details: 10 µM; treatment time 24 h; reporter: TCF4/Wnt
# Method in brief: as §1
# SW480 [6] = experiment: as above; details: 10 µM; treatment time 24 h; reporter: 7TFP
# Method in brief: as §1
# DLD1 [7] = experiment: cell viability (CellTiter-Glo) relative to plate median (fraction of plate median); higher = more viable cells; details: 5 µM; treatment time 24 h; reporter: 7TFP
# Method in brief: (§2)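 Two independent replicates were averaged for each reported value. Library compounds were applied at a final 5 µM for 24 h to colorectal cancer cell lines stably expressing lentiviral TCF/Wnt firefly luciferase reporters. Firefly luciferase or CellTiterGlo luminescence from each well was normalised to the plate median.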
# HCT116 [8] = experiment: as above; details: 5 µM; treatment time 24 h; reporter: TCF4/Wnt
# Method in brief: as §2
# SW480 [9] = experiment: as above; details: 5 µM; treatment time 24 h; reporter: 7TFP
# Method in brief: as §2
# DLD1 [10] = experiment: TCF/Wnt firefly luciferase reporter signal relative to plate median (fraction of plate median); higher = higher Wnt reporter signal; details: 5 µM; treatment time 24 h; reporter: 7TFP
# Method in brief: as §2
# SW480 [11] = experiment: as above; details: 5 µM; treatment time 24 h; reporter: 7TFP
# Method in brief: as §2
SMILES,cell viability (DLD1 [1]; reporter: 7TFP),cell viability (DLD1 [1]; reporter: TCF4/Wnt),cell viability (HCT116 [2]),cell viability (SW480 [3]),TCF/Wnt firefly luciferase reporter signal (DLD1 [4]; reporter: 7TFP),TCF/Wnt firefly luciferase reporter signal (DLD1 [4]; reporter: TCF4/Wnt),TCF/Wnt firefly luciferase reporter signal (HCT116 [5]),TCF/Wnt firefly luciferase reporter signal (SW480 [6]),cell viability (DLD1 [7]),cell viability (HCT116 [8]),cell viability (SW480 [9]),TCF/Wnt firefly luciferase reporter signal (DLD1 [10]),TCF/Wnt firefly luciferase reporter signal (SW480 [11])
COc1ncc(-c2ccc3nccc(-c4ccnnc4)c3c2)cc1NS(=O)(=O)c1ccc(F)cc1F,0.84 ± 0.018,0.944 ± 0.073,0.295 ± 0.026,1.09 ± 0.042,0.255 ± 0.054,0.238 ± 0.067,0.132 ± 0.021,0.558 ± 0.0092,,,,,
O=C(NOCC1CC1)c1ccc(F)c(F)c1Nc1ccc(I)cc1Cl,1.19 ± 0.028,1.065 ± 0.0071,1.11 ± 0.028,1.1 ± 0.11,1.2 ± 0.042,1.04 ± 0.23,0.9945 ± 0.0078,1.16 ± 0.32,,,,,
C[C@@H]1COC(Nc2ccc3ncnc(Nc4ccc(OCc5nccs5)c(Cl)c4)c3c2)=N1,0.932 ± 0.12,0.973 ± 0.028,1.055 ± 0.0071,0.988 ± 0.031,1.14 ± 0.18,1.51 ± 0.45,1.52 ± 0.042,1.22 ± 0.25,,,,,
Nc1nccc(Oc2ccc(NC(=O)c3c[nH]cc(-c4ccc(F)cc4)c3=O)cc2F)c1Cl,1.16 ± 0.22,1.01 ± 0.069,1.12 ± 0.2,0.886 ± 0.018,1.07 ± 0.17,0.826 ± 0.016,0.766 ± 0.32,0.549 ± 0.27,,,,,
Cc1c(NC(=O)OC[C@@H]2COCCN2)cn2ncnc(Nc3ccc4c(cnn4Cc4cccc(F)c4)c3)c12,1.04,0.97 ± 0.17,1.13 ± 0.22,1.01 ± 0.092,1.27 ± 0.099,1.32 ± 0.2,1.01 ± 0.036,1.3 ± 0.078,,,,,
CN(C)C/C=C/C(=O)Nc1cc2c(Nc3ccc(F)c(Cl)c3)ncnc2cc1O[C@H]1CCOC1 [Afatinib (BIBW2992)],0.916 ± 0.074,0.843 ± 0.0092,0.635 ± 0.19,1.18 ± 0.042,0.292 ± 0.089,0.407 ± 0.0014,0.131 ± 0.091,0.447 ± 0.19,,,,,
O=C1NC(=O)/C(=C/c2ccc3c(c2)OC(F)(F)O3)S1,1.285 ± 0.0071,1.09 ± 0.021,1.15 ± 0.13,0.882 ± 0.034,0.944 ± 0.35,1.06 ± 0.24,1.18 ± 0.22,1.03 ± 0.21,,,,,
Nc1ncnc2c1c(-c1cccc(OCc3ccccc3)c1)cn2C1CC(CN2CCCC2)C1 (stereo unspecified),0.77 ± 0.15,0.809 ± 0.088,0.67 ± 0.095,0.952 ± 0.15,0.627 ± 0.15,0.755 ± 0.047,0.75 ± 0.29,0.895 ± 0.33,,,,,
CO[C@H]1C[C@@H]2CC[C@@H](C)[C@@](O)(O2)C(=O)C(=O)N2CCCC[C@H]2C(=O)O[C@H]([C@H](C)C[C@@H]2CC[C@@H](OC(=O)C(C)(CO)CO)[C@H](OC)C2)CC(=O)[C@H](C)/C=C(\C)[C@@H](O)[C@@H](OC)C(=O)[C@H](C)C[C@H](C)/C=C/C=C/C=C/1C [Temsirolimus (Torisel)],1.135 ± 0.0071,1.115 ± 0.0071,1.125 ± 0.0071,0.934 ± 0.0028,1.08 ± 0.085,0.995 ± 0.078,1.165 ± 0.0071,0.951 ± 0.11,,,,,
C=CC(=O)N1CCC[C@@H](n2nc(-c3ccc(Oc4ccccc4)cc3)c3c(N)ncnc32)C1,1.05 ± 0.077,1.115 ± 0.0071,1.36 ± 0.085,1.16 ± 0.064,0.557 ± 0.17,0.881 ± 0.35,1.33 ± 0.14,1.11 ± 0.042,,,,,
Cc1ccc(F)c(NC(=O)Nc2ccc(-c3cccc4[nH]nc(N)c34)cc2)c1 [Linifanib (ABT-869)],0.833 ± 0.063,0.948 ± 0.1,0.764 ± 0.03,0.883 ± 0.042,1.05 ± 0.086,1.33 ± 0.31,0.906 ± 0.15,0.872 ± 0.42,,,,,
CC[C@@H]1C(=O)N(C)c2cnc(Nc3ccc(C(=O)NC4CCN(C)CC4)cc3OC)nc2N1C1CCCC1,0.736 ± 0.16,0.863 ± 0.04,0.56 ± 0.13,0.897 ± 0.067,1.97 ± 0.2,2.25 ± 0.078,0.983 ± 0.93,1.36 ± 0.48,,,,,
COc1cc2ncnc(Nc3ccc(O)c(Br)c3)c2cc1OC,1.04 ± 0.13,0.98 ± 0.029,1.13 ± 0.28,1.01,1.11 ± 0.021,0.832 ± 0.11,1.11 ± 0.17,1.17 ± 0.014,,,,,
Cn1cc(-c2ccc3nnc(C(F)(F)c4ccc5ncccc5c4)n3n2)cn1,1.14 ± 0.13,0.972 ± 0.11,1.16 ± 0.05,0.846 ± 0.059,1.35 ± 0.05,1.4 ± 0.32,1.25 ± 0.43,1.06 ± 0.064,,,,,
CO[C@@H](C(=O)N1Cc2[nH]nc(NC(=O)c3ccc(N4CCN(C)CC4)cc3)c2C1)c1ccccc1,1.09 ± 0.11,1.12 ± 0.071,0.823 ± 0.29,1.1 ± 0.042,1.23 ± 0.064,1.41 ± 0.014,0.388 ± 0.019,0.656 ± 0.083,,,,,
c1cncc(CN2CCC(n3ncc4c(N5CCOCC5)nc(-c5ccc6[nH]ccc6c5)nc43)CC2)c1,0.992 ± 0.17,0.9595 ± 0.005,0.858 ± 0.052,1.19 ± 0.078,0.532 ± 0.025,0.607 ± 0.042,0.897 ± 0.16,1.16 ± 0.014,,,,,
CCCN(CCC)CCc1cccc2c1CC(=O)N2,,,,,,,,,1.02 ± 0.059,1.08 ± 0.014,1.01 ± 0.044,1.18 ± 0.092,1.07 ± 0.028
CC(C)(CO)C(O)C(=O)NCCCO (stereo unspecified),,,,,,,,,1.05 ± 0.16,1.06 ± 0.028,1.07 ± 0.064,0.992 ± 0.068,0.978 ± 0.074
CC1(C)C[C@@H]2/C(CO)=C\C=C/[C@@](C)(O)CC[C@]21O,,,,,,,,,1.08 ± 0.2,0.946 ± 0.063,1 ± 0.022,1.11 ± 0.24,0.818 ± 0.093
NS(=O)(=O)c1cc2c(cc1Cl)NC(C(Cl)Cl)NS2(=O)=O (stereo unspecified),,,,,,,,,0.977 ± 0.047,1.06 ± 0.078,0.973 ± 0.0028,1.11 ± 0.29,0.991 ± 0.013
CCN(CC)CCOC(=O)C(c1ccccc1)c1ccccc1,,,,,,,,,0.982 ± 0.068,0.972 ± 0.054,0.917 ± 0.036,0.904 ± 0.14,0.929 ± 0.0057
C#CCCCCCCCCCCCc1ccco1,,,,,,,,,0.997 ± 0.033,1.03 ± 0.014,1.075 ± 0.0071,1.145 ± 0.0071,0.953 ± 0.096
COc1cc(Nc2ncc(F)c(Nc3ccc4c(n3)NC(=O)C(C)(C)O4)n2)cc(OC)c1OC,1.1 ± 0.17,0.982 ± 0.054,1.11 ± 0.12,1.01 ± 0.037,1.05 ± 0.13,0.941 ± 0.044,1.24 ± 0.2,0.914 ± 0.57,,,,,
COc1c(C)c2c(c(O)c1C/C=C(\C)CCC(=O)O)C(=O)OC2,,,,,,,,,1.03 ± 0.12,0.802 ± 0.03,1.03 ± 0.065,1.045 ± 0.0071,1.14 ± 0.11
O=[N+]([O-])c1cccc2cn[nH]c12,,,,,,,,,1.015 ± 0.0071,0.987 ± 0.076,0.962 ± 0.047,1.1 ± 0.042,1.14 ± 0.021
